From ChEMBL document CHEMBL1961873, “Compounds: GSK PKIS; Assays: Nanosyn kinase panel” (2012)

What was measured:
[1] = biological target: Mitogen-activated protein kinase kinase kinase kinase 4 (Homo sapiens) (UniProt O95819); conditions: at 1 µM;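 further: reported figure is an averaged inhibition value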
[2] = biological target: Dual specificity mitogen-activated protein kinase kinase 1 (Homo sapiens) (UniProt Q02750); conditions: at 0.1 µM
[3] = biological target: Dual specificity mitogen-activated protein kinase kinase 1 (Homo sapiens) (UniProt Q02750); conditions: at 1 µM
[4] = biological target: Misshapen-like kinase 1 (Homo sapiens) (UniProt Q8N4C8); conditions: at 0.1 µM
[5] = biological target: Misshapen-like kinase 1 (Homo sapiens) (UniProt Q8N4C8); conditions: at 1 µM
[6] = biological target: T1, Serine/threonine-protein kinase 4 (Homo sapiens) (UniProt Q13043); conditions: at 0.1 µM
T1 sequence (whole entry): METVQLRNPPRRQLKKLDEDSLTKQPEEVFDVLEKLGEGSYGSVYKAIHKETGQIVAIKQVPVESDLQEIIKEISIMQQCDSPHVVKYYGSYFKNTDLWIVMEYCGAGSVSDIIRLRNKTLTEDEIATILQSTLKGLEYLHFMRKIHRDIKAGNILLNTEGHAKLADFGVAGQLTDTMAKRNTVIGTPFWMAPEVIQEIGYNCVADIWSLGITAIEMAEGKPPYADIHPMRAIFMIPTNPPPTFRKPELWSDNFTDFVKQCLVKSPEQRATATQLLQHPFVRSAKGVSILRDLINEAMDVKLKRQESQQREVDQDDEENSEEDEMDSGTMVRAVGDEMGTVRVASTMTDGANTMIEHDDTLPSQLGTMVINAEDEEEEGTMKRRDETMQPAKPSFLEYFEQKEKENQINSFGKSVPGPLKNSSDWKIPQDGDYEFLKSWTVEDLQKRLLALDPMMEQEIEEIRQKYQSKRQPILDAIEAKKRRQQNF

[7] = biological target: T1, Serine/threonine-protein kinase 4 (Homo sapiens); conditions: at 1 µM
[8] = biological target: T2, Serine/threonine-protein kinase 3 (Homo sapiens) (UniProt Q13188); conditions: at 0.1 µM
T2 sequence (whole entry): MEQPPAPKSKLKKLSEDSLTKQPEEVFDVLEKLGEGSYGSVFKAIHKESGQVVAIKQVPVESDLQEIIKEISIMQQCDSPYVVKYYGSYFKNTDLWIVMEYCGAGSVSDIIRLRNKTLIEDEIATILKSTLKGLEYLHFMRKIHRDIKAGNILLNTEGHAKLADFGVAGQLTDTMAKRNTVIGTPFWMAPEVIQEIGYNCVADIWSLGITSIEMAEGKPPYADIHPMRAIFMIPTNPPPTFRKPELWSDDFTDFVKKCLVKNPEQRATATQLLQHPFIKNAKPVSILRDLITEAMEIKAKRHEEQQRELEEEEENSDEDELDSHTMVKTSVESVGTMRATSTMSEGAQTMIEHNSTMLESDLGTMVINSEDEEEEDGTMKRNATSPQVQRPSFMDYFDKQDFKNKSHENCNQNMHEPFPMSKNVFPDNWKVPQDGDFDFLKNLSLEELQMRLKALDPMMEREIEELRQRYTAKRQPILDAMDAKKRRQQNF

[9] = biological target: T2, Serine/threonine-protein kinase 3 (Homo sapiens); conditions: at 1 µM
[10] = biological target: Serine/threonine-protein kinase 26 (Homo sapiens) (UniProt Q9P289); conditions: at 0.1 µM
[11] = biological target: Serine/threonine-protein kinase 26 (Homo sapiens) (UniProt Q9P289); conditions: at 1 µM
[12] = biological target: Serine/threonine-protein kinase PAK 1 (Homo sapiens) (UniProt Q13153); conditions: at 0.1 µM
[13] = biological target: Serine/threonine-protein kinase PAK 1 (Homo sapiens) (UniProt Q13153); conditions: at 1 µM
[14] = biological target: Serine/threonine-protein kinase PAK 2 (Homo sapiens) (UniProt Q13177); conditions: at 0.1 µM
[15] = biological target: Serine/threonine-protein kinase PAK 2 (Homo sapiens) (UniProt Q13177); conditions: at 1 µM
[16] = biological target: Serine/threonine-protein kinase PAK 3 (Homo sapiens) (UniProt O75914); conditions: at 0.1 µM
[17] = biological target: Serine/threonine-protein kinase PAK 3 (Homo sapiens) (UniProt O75914); conditions: at 1 µM
[18] = biological target: Serine/threonine-protein kinase PAK 5 (Homo sapiens) (UniProt Q9P286); conditions: at 0.1 µM
[19] = biological target: Serine/threonine-protein kinase PAK 5 (Homo sapiens) (UniProt Q9P286); conditions: at 1 µM
[20] = biological target: Serine/threonine-protein kinase PAK 6 (Homo sapiens) (UniProt Q9NQU5); conditions: at 0.1 µM;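 further: mean PAK6 inhibition reported from the GSK PKIS screen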
Serine/threonine-protein kinase PAK 6 (Homo sapiens), sequence (Q9NQU5 whole entry, looked up): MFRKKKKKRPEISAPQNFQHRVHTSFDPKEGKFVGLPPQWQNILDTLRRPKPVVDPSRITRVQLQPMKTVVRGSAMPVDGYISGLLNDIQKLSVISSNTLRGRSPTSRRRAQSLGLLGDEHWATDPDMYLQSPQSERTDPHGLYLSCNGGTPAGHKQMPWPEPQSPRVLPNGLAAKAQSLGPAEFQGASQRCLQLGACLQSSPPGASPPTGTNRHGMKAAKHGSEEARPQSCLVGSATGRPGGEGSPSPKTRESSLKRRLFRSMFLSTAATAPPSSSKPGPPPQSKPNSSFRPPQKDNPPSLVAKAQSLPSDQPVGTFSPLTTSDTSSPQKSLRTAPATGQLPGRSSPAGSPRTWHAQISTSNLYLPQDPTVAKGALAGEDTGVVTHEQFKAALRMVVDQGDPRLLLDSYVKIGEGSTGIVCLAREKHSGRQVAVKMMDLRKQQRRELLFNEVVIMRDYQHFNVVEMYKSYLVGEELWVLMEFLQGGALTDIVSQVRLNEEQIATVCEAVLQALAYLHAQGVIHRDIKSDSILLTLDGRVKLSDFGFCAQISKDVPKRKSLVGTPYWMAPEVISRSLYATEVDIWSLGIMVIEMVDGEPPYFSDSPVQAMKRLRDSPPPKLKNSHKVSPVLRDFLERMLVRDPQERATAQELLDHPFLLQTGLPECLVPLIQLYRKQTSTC

Serine/threonine-protein kinase PAK 2 (Homo sapiens), sequence (Q13177 whole entry): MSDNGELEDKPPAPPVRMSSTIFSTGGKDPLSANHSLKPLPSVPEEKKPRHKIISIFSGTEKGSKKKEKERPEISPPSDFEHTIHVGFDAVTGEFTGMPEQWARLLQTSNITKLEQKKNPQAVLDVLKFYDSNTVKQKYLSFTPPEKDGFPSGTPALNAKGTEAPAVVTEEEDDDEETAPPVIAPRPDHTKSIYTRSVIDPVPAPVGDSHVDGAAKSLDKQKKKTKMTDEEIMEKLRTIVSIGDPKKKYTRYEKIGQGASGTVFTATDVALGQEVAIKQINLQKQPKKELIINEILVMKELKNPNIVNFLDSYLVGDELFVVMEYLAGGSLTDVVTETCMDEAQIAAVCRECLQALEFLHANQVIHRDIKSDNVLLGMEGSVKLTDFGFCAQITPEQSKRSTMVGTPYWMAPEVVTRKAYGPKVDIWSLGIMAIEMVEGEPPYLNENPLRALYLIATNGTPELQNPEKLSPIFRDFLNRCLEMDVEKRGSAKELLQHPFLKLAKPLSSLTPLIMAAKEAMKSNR
Serine/threonine-protein kinase 26 (Homo sapiens), sequence (Q9P289 2-416 limits assumed): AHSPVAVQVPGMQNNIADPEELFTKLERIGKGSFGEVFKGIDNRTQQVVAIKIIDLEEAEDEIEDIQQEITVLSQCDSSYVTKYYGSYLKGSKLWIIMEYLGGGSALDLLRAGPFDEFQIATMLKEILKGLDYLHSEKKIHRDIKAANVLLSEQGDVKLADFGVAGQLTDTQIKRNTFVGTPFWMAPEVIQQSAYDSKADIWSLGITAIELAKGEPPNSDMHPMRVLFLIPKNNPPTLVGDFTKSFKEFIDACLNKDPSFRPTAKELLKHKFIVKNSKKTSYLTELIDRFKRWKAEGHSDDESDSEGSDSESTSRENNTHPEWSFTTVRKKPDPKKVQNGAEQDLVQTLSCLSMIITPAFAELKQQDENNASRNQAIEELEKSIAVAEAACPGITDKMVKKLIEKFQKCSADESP
Dual specificity mitogen-activated protein kinase kinase 1 (Homo sapiens), sequence (Q02750 whole entry): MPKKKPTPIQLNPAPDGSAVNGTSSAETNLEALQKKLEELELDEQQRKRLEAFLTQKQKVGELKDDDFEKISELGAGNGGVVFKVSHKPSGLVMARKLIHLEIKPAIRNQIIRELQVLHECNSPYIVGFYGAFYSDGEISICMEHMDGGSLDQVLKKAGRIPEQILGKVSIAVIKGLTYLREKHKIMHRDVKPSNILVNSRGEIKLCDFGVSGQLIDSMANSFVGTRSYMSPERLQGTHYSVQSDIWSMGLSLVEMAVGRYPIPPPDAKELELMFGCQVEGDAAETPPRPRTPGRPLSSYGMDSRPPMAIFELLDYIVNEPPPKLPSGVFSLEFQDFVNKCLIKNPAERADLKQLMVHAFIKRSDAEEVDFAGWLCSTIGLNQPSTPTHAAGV
Serine/threonine-protein kinase PAK 1 (Homo sapiens), sequence (Q13153 whole entry): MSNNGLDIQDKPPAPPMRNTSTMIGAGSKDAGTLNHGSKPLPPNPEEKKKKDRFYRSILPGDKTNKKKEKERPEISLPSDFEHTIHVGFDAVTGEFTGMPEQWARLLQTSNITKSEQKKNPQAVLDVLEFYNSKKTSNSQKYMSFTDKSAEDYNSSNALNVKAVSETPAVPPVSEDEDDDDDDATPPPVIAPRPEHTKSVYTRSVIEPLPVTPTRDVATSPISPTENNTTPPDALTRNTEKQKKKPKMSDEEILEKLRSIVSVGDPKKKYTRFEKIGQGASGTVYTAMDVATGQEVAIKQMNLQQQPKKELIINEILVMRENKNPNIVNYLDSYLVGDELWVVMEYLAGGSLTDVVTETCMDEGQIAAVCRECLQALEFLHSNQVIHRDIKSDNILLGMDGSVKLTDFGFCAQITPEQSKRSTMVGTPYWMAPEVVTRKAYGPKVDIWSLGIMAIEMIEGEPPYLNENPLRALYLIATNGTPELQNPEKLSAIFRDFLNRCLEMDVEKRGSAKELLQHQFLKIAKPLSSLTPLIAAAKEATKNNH
Serine/threonine-protein kinase PAK 5 (Homo sapiens), sequence (Q9P286 whole entry, looked up): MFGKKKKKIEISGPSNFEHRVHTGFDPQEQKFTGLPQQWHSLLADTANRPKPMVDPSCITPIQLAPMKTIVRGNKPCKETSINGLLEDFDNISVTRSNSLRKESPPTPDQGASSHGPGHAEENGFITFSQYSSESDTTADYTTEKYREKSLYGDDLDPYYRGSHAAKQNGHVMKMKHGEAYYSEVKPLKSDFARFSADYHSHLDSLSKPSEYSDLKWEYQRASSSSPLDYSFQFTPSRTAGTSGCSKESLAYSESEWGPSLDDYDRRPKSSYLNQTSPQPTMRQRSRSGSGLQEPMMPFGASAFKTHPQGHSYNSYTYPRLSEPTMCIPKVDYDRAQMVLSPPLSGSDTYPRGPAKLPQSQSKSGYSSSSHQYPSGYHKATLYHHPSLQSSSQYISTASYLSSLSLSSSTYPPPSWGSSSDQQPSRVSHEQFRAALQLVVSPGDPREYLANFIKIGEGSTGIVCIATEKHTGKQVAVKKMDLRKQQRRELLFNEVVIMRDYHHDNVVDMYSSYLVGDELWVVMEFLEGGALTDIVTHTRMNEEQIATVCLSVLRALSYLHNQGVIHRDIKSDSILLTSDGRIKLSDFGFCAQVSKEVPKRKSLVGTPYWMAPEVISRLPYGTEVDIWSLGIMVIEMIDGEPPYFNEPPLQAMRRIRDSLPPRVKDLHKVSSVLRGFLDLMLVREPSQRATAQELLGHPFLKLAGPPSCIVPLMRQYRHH
Mitogen-activated protein kinase kinase kinase kinase 4 (Homo sapiens), sequence (O95819 2-1239 limits assumed): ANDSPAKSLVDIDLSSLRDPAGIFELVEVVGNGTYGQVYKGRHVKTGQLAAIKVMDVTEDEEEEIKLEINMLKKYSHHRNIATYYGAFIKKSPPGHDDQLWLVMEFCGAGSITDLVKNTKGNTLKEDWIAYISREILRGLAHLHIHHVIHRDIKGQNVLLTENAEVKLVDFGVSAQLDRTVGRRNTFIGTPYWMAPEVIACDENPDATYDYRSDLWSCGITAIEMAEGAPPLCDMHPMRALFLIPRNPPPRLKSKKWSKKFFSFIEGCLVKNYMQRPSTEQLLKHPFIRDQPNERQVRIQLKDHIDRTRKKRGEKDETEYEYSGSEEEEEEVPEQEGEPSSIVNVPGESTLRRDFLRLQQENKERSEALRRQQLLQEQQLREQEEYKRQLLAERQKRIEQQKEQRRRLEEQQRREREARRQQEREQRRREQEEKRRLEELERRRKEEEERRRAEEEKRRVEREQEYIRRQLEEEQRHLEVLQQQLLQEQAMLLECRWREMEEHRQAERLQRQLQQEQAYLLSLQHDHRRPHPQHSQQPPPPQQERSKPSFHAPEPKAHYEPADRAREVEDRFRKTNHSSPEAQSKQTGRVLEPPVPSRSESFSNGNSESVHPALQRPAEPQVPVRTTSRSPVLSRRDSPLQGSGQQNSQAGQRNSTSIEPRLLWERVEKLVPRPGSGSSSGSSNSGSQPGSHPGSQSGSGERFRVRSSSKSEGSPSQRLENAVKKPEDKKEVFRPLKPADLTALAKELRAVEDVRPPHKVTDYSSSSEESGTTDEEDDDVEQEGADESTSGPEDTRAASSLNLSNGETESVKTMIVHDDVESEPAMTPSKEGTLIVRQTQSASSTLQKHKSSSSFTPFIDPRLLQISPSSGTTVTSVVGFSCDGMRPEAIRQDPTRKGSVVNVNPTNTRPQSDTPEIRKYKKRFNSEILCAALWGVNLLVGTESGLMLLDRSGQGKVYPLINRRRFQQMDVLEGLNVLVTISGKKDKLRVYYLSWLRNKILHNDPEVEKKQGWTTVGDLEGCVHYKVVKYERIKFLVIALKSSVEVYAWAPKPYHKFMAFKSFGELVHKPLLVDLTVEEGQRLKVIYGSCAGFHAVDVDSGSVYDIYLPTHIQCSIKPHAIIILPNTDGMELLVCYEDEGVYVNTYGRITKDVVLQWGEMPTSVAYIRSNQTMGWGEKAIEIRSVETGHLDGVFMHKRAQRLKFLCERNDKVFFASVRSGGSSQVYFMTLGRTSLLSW

Structure (SMILES)	inhibition [1]	inhibition [2]	inhibition [3]	inhibition [4]	inhibition [5]	inhibition [6]	inhibition [7]	inhibition [8]	inhibition [9]	inhibition [10]	inhibition [11]	inhibition [12]	inhibition [13]	inhibition [14]	inhibition [15]	inhibition [16]	inhibition [17]	inhibition [18]	inhibition [19]	inhibition [20]
Cc1cc(O)cc(C)c1/C=C/c1cncc(C(N)=O)c1	13.9%	2.17%	3.39%	4.8%	7.34%	2.44%	7.28%	2.17%	4.31%	-0.63%	-0.01%	1.07%	3.22%	0.07%	-0.24%	2.43%	2.79%	9.11%	0.51%	9.09%
COc1cc2c(cc1Nc1nc(Nc3cccc(F)c3C(N)=O)c3cc[nH]c3n1)N(C(=O)CN1CCN(C(C)C)CC1)CC2	3.14%	0.13%	4.11%	3.15%	3.43%	0.17%	3.77%	2.26%	2.65%	1.63%	2.14%	5.25%	8.11%	1.01%	1.35%	2.21%	5.46%	2.45%	3.7%	-9.4%
CS(=O)(=O)Nc1ccc(-c2ccc3c(NC(=O)C4CC4)n[nH]c3c2)cc1	34.1%	3.68%	2.95%	6.49%	20.9%	4.89%	11.3%	5.64%	9.06%	-0.25%	-2.98%	3.5%	5.34%	1.62%	1.36%	3.41%	4.16%	-0.3%	0.91%	0.76%
NS(=O)(=O)c1ccc(N/N=C2\C(=O)Nc3ccc(C(=O)NCc4ccncc4)cc32)cc1	46.5%	15.6%	57.6%	9.67%	39.4%	36.8%	76.1%	31.2%	72%	0.05%	6.51%	4.25%	4.68%	2.01%	2.49%	4.5%	4.65%	9.16%	11.3%	-4.52%
COc1cccc(-n2ncc3c(N/N=C/c4ccc(C(=O)NCCN(C)C)cc4)ncnc32)c1	78.1%	2.77%	4.04%	23.1%	64.8%	4.6%	10.1%	4.33%	6.3%	-1.8%	0.63%	7.17%	5.32%	1.01%	1.56%	2.69%	3.69%	12.8%	7.55%	1.68%
Fc1cccc(COc2ccc(Nc3ncncc3C#Cc3ccccc3)cc2Cl)c1	15%	6%	4.44%	7.69%	15.9%	6.89%	9.95%	6.83%	8.97%	-0.45%	0.47%	4.22%	6.2%	1.86%	2.71%	4.76%	5.44%	1.61%	0.61%	1.93%
CCOc1ccc2c(-c3ccnc(Nc4cc(OC)cc(C(F)(F)F)c4)n3)cnn2n1	8.47%	0.11%	0.8%	2.19%	6.36%	0.03%	1.83%	-0.19%	2.45%	1.73%	1.8%	2.05%	0.59%	-0.62%	0.03%	-0.15%	-0.09%	0.09%	8.65%	-8.96%
CS(=O)(=O)Nc1ccc(-c2cc(-c3ccccc3)cc(C(N)=O)c2N)cc1	16.6%	3.57%	2.74%	0.77%	10.4%	0.24%	0.83%	-1.12%	-0.76%	-1.2%	-0.88%	4.98%	4.78%	-0.21%	-0.16%	0.92%	3.38%	1.42%	0.16%	-9.24%
N#Cc1cccc(Nc2ncc(-c3ccccc3)o2)c1	23.8%	2.21%	2.12%	5.1%	19.2%	3%	5.15%	4.16%	5.23%	-0.1%	-0.74%	-2.44%	-0.39%	0.33%	-0.77%	2.61%	2.5%	-5.2%	1%	3.79%
